Results taken from PubChem BioAssay AID1159580 (chemical genetic matrix, 2015).
Values joined by “and” are separate entries in the source; they are usually repeats but may differ in a detail not shown here. Equal entries are not always repeated. The whole screen tested about 5,500 compounds, of which about 2,000 (36%) were called active. About 18% were inconclusive and are not listed. Cut-off read from the data, not from the text of the source: active = normalized growth mostly below about 0.91 (no sharp cut-off); inconclusive = no clear call, values can overlap the other calls; inactive = mostly above about 0.92. The list shows a part of the results.

Assay: chemical genetic growth profiling, strain panel (AID 1159580);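 note: tested at 20 µM; growth read once vehicle control cultures reached saturation at 30 °C; 1 = growth at the plate median or of vehicle wells; lower values mean less growth of the strain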
Conditions: S. cerevisiae deletion strains, growth OD

Measured: normalized growth

O=C(O)P(=O)(O)O
0.738 (active) and 1.03 (inactive): locus YJL095W, strain BCK1, stronger effect = lower value
0.898 (active) and 1.05 (inactive): locus YHR030C, strain SLT2, stronger effect = lower value
inactive: locus YAL013W, strain DEP1, stronger effect = lower value 0.961 | locus YAL021C, strain ccr4, stronger effect = lower value 1.01 | locus YAL026C, strain drs2, stronger effect = lower value 0.979 | locus YAL030W, strain snc1, stronger effect = lower value 0.985 | locus YBL061C, strain skt5, stronger effect = lower value 0.984 | locus YBR009C, strain hhf1, stronger effect = lower value 1.01 | locus YBR021W, strain FUR4, stronger effect = lower value 0.994 | locus YBR023C, strain chs3, stronger effect = lower value 0.969 | locus YBR171W, strain sec66, stronger effect = lower value 0.994 | locus YBR229C, strain ROT2, stronger effect = lower value 0.996 | locus YBR231C, strain swc5, stronger effect = lower value 0.958 | locus YBR279W, strain paf1, stronger effect = lower value 0.981 | locus YCL011C, strain gbp2, stronger effect = lower value 0.982 | locus YCL016C, strain dcc1, stronger effect = lower value 0.998 | locus YCL029C, strain bik1, stronger effect = lower value 0.969 | locus YCL069W, strain vba3, stronger effect = lower value 1 | locus YCR088W, strain abp1, stronger effect = lower value 0.984 | locus YDL005C, strain med2, stronger effect = lower value 0.968 | locus YDL035C, strain GPR1, stronger effect = lower value 1 | locus YDL040C, strain nat1, stronger effect = lower value 0.984 | locus YDL074C, strain BRE1, stronger effect = lower value 0.892 | locus YDL101C, strain DUN1, stronger effect = lower value 0.964 | locus YDL134C, strain PPH21, stronger effect = lower value 1.01 | locus YDL185W, strain tfp1, stronger effect = lower value 0.932 | locus YDL192W, strain arf1, stronger effect = lower value 0.961 | locus YDR001C, strain nth1, stronger effect = lower value 0.976 | locus YDR069C, strain doa4, stronger effect = lower value 0.983 | locus YDR101C, strain arx1, stronger effect = lower value 0.983 | locus YDR137W, strain rgp1, stronger effect = lower value 0.984 | locus YDR150W, strain NUM1, stronger effect = lower value 0.986 | locus YDR159W, strain sac3, stronger effect = lower value 0.963 | locus YDR162C, strain NBP2, stronger effect = lower value 0.902 | locus YDR195W, strain ref2 0.955 | locus YDR297W, strain sur2, stronger effect = lower value 0.992 | locus YDR318W, strain mcm21, stronger effect = lower value 0.976 | locus YDR334W, strain swr1, stronger effect = lower value 0.988 | locus YDR335W, strain msn5, stronger effect = lower value 0.991 | locus YDR388W, stronger effect = lower value 0.967 | locus YDR392W, strain spt3, stronger effect = lower value 0.977 | locus YDR502C, strain sam2, stronger effect = lower value 0.957 | locus YEL003W, strain gim4, stronger effect = lower value 0.984 | locus YEL037C, strain rad23, stronger effect = lower value 0.99 | locus YEL061C, strain CIN8 (second series), stronger effect = lower value 0.975 | locus YEL061C, strain CIN8, stronger effect = lower value 0.984 | locus YER015W, strain faa2, stronger effect = lower value 0.984 | locus YER016W, strain bim1, stronger effect = lower value 0.983 | locus YER110C, stronger effect = lower value 0.936 | locus YER111C, strain swi4, stronger effect = lower value 0.98 | locus YER155C, strain BEM2 (second series), stronger effect = lower value 0.935 | locus YER155C, strain BEM2, stronger effect = lower value 0.983 | locus YER167W, strain BCK2, stronger effect = lower value 0.98 | locus YFR010W, strain ubp6, stronger effect = lower value 0.965 | locus YGL078C, strain dbp3, stronger effect = lower value 0.986 | locus YGL086W, strain mad1, stronger effect = lower value 0.965 | locus YGL167C, strain pmr1, stronger effect = lower value 0.984 | locus YGL173C, strain kem1, stronger effect = lower value 0.992 | locus YGL227W, strain vid30, stronger effect = lower value 0.982 | locus YGL240W, strain doc1, stronger effect = lower value 0.964 | locus YGL248W, strain PDE1, stronger effect = lower value 0.94 | locus YGL253W, strain hxk2, stronger effect = lower value 0.985 | locus YGR078C, strain PAC10, stronger effect = lower value 0.93 | locus YGR135W, strain pre9, stronger effect = lower value 0.945 | locus YGR229C, strain SMI1, stronger effect = lower value 0.886 | locus YGR252W, strain gcn5, stronger effect = lower value 0.911 | locus YHR013C, strain ard1, stronger effect = lower value 0.985 | locus YHR027C, strain rpn1, stronger effect = lower value 0.999 | locus YHR079C, strain IRE1 (second series), stronger effect = lower value 0.963 | locus YHR079C, strain IRE1, stronger effect = lower value 1.05 | locus YHR094C, strain hxt1, stronger effect = lower value 0.982 | locus YHR129C, strain ARP1, stronger effect = lower value 0.973 | locus YHR142W, strain chs7, stronger effect = lower value 0.978 | locus YHR200W, strain rpn10, stronger effect = lower value 0.96 | locus YIL066C, strain RNR3, stronger effect = lower value 0.999 | locus YIL073C, strain SPO22, stronger effect = lower value 0.868 | locus YIL125W, strain kgd1, stronger effect = lower value 0.979 | locus YIR030C, strain dcg1, stronger effect = lower value 0.959 | locus YJL092W, strain hpr5, stronger effect = lower value 0.982 | locus YJL095W, strain BCK1 (second series), stronger effect = lower value 0.993 | locus YJL115W, strain asf1, stronger effect = lower value 0.986 | locus YJL129C, strain trk1, stronger effect = lower value 0.984 | locus YJL134W, strain LCB3, stronger effect = lower value 0.985 | locus YJL154C, strain vps35, stronger effect = lower value 0.977 | locus YJL164C, strain tpk1, stronger effect = lower value 1 | locus YJL166W, strain qcr8, stronger effect = lower value 0.978 | locus YJL168C, strain set2, stronger effect = lower value 0.97 | locus YJL187C, strain SWE1 (second series), stronger effect = lower value 0.942 | locus YJL187C, strain SWE1, stronger effect = lower value 0.965 | locus YJR043C, strain POL32, stronger effect = lower value 0.972 | locus YJR066W, strain TOR1, stronger effect = lower value 0.982 | locus YJR075W, strain HOC1, stronger effect = lower value 0.926 | locus YKL009W, strain mrt4, stronger effect = lower value 0.931 | locus YKL068W, stronger effect = lower value 0.969 | locus YKL085W, strain MDH1 (second series), stronger effect = lower value 0.96 | locus YKL085W, strain MDH1, stronger effect = lower value 0.96 | locus YKL160W, strain elf1, stronger effect = lower value 0.995 | locus YKL190W, strain CNB1, stronger effect = lower value 0.981 | locus YKR026C, strain gcn3, stronger effect = lower value 0.977 | locus YKR091W, strain srl3, stronger effect = lower value 0.986 | locus YLL001W, strain dnm1, stronger effect = lower value 0.991 | locus YLL026W, stronger effect = lower value 1 | locus YLL041C, strain sdh2, stronger effect = lower value 0.989 | locus YLR027C, strain aat2, stronger effect = lower value 0.974 | locus YLR039C, strain RIC1, stronger effect = lower value 0.855 | locus YLR058C, strain SHM2, stronger effect = lower value 0.97 | locus YLR102C, strain apc9, stronger effect = lower value 0.977 | locus YLR113W, strain HOG1, stronger effect = lower value 1.07 | locus YLR221C, strain rsa3, stronger effect = lower value 0.975 | locus YLR258W, strain gsy2, stronger effect = lower value 1 | locus YLR262C, strain YPT6 (second series), stronger effect = lower value 0.967 | locus YLR262C, strain YPT6, stronger effect = lower value 0.842 | locus YLR268W, strain sec22, stronger effect = lower value 0.949 | locus YLR320W, strain mms22, stronger effect = lower value 0.967 | locus YLR330W, strain CHS5, stronger effect = lower value 0.957 | locus YLR342W, strain FKS1 (second series), stronger effect = lower value 0.897 | locus YLR342W, strain FKS1, stronger effect = lower value 0.981 | locus YLR357W, strain rsc2, stronger effect = lower value 0.972 | locus YLR370C, strain arc18, stronger effect = lower value 0.995 | locus YLR371W, strain rom2, stronger effect = lower value 0.982 | locus YLR384C, strain iki3, stronger effect = lower value 1 | locus YLR418C, strain cdc73, stronger effect = lower value 0.91 | locus YML016C, strain PPZ1, stronger effect = lower value 0.984 | locus YML032C, strain rad52, stronger effect = lower value 0.977 | locus YML120C, strain ndi1, stronger effect = lower value 0.98 | locus YML124C, strain tub3, stronger effect = lower value 0.981 | locus YMR058W, strain fet3, stronger effect = lower value 0.983 | locus YMR078C, strain ctf18, stronger effect = lower value 0.956 | locus YMR125W, strain sto1, stronger effect = lower value 0.986 | locus YMR129W, stronger effect = lower value 0.984 | locus YMR205C, strain PFK2, stronger effect = lower value 0.975 | locus YMR223W, strain ubp8, stronger effect = lower value 0.95 | locus YMR231W, strain pep5, stronger effect = lower value 0.993 | locus YMR263W, strain SAP30, stronger effect = lower value 0.938 | locus YNL067W, strain RPL9B, stronger effect = lower value 0.923 | locus YNL071W, strain lat1, stronger effect = lower value 0.99 | locus YNL128W, strain TEP1, stronger effect = lower value 0.925 | locus YNL153C, strain GIM3, stronger effect = lower value 0.968 | locus YNL183C, strain NPR1, stronger effect = lower value 0.975 | locus YNL209W, strain ssb2, stronger effect = lower value 0.983 | locus YNL233W, strain BNI4, stronger effect = lower value 0.923 | locus YNL248C, strain rpa49, stronger effect = lower value 0.981 | locus YNL250W, strain rad50, stronger effect = lower value 0.956 | locus YNL271C, strain bni1, stronger effect = lower value 0.966 | locus YNL298W, strain CLA4, stronger effect = lower value 0.976 | locus YNL307C, strain MCK1, stronger effect = lower value 0.962 | locus YNL322C, strain KRE1 (second series), stronger effect = lower value 0.981 | locus YNL322C, strain KRE1, stronger effect = lower value 0.974 | locus YNR049C, strain mso1, stronger effect = lower value 0.987 | locus YNR052C, strain pop2, stronger effect = lower value 0.971 | locus YOL012C, strain htz1 0.927 | locus YOL147C, strain pex11, stronger effect = lower value 0.976 | locus YOR001W, strain rrp6, stronger effect = lower value 0.981 | locus YOR061W, strain CKA2, stronger effect = lower value 0.98 | locus YOR069W, strain VPS5, stronger effect = lower value 0.986 | locus YOR070C, strain gyp1, stronger effect = lower value 0.988 | locus YOR080W, strain dia2, stronger effect = lower value 0.987 | locus YOR083W, strain WHI5, stronger effect = lower value 0.995 | locus YOR106W, strain vam3, stronger effect = lower value 0.983 | locus YOR136W, strain idh2, stronger effect = lower value 0.968 | locus YOR144C, strain elg1, stronger effect = lower value 0.977 | locus YOR184W, strain ser1, stronger effect = lower value 0.941 | locus YOR231W, strain MKK1, stronger effect = lower value 1.04 | locus YOR265W, strain rbl2, stronger effect = lower value 0.996 | locus YOR270C, strain vph1, stronger effect = lower value 0.961 | locus YOR290C, strain snf2, stronger effect = lower value 0.997 | locus YOR316C, strain cot1, stronger effect = lower value 0.974 | locus YPL051W, strain arl3, stronger effect = lower value 1.01 | locus YPL055C, strain LGE1, stronger effect = lower value 0.948 | locus YPL078C, strain atp4, stronger effect = lower value 1 | locus YPL106C, strain sse1, stronger effect = lower value 0.978 | locus YPL240C, strain hsp82, stronger effect = lower value 0.985 | locus YPL241C, strain CIN2, stronger effect = lower value 0.986 | locus YPL256C, strain CLN2, stronger effect = lower value 1.07 | locus YPR119W, strain clb2, stronger effect = lower value 0.963 | locus YPR141C, strain kar3, stronger effect = lower value 0.958 | locus YPR163C, strain tif3, stronger effect = lower value 0.989 | locus YPR167C, strain met16, stronger effect = lower value 0.963 | strain wtn01, stronger effect = lower value 0.964
active: locus YKR001C, strain vps1, stronger effect = lower value 0.894 | locus YMR307W, strain GAS1, stronger effect = lower value 0.443
